Measurements as given in PubChem BioAssay.
The source made the active and inactive calls.

What was measured:
[1] = test system: Plasmodium falciparum Sir2 (PF13_0152, Sir2A); assay: Plasmodium falciparum Sir2A binding compounds – biochemical, small-molecule microarray, 635 nm fluorescence, primary screen (AID 1098); details: fluorescence 635 nm, higher = more signal;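 further: score merges spot fluorescence intensity with its signal-to-noise ratio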
[2] = probe aDKK1 binding to arrayed compounds – biochemical, biotinylated probe, 635/667 nm fluorescence, primary screen (AID 1099); details: small-molecule microarray, higher = more signal;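 further: score merges 667nm spot fluorescence with signal to noise across triplicate slides; reference of the scale not given here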
[3] = probe aCHRDL2 binding to arrayed compounds – biochemical, biotinylated probe, 635/667 nm fluorescence, primary screen (AID 1100); details: small-molecule microarray, higher = more signal
[4] = change in splice reporter luminescence, either direction, cell-based, HEK293, spliceosome inhibition project, primary screen (AID 1101); details: HEK293 splicing luciferase reporter, 24 h, higher = more signal, called active from +8 up or from −8 down;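 further: HEK293 cells carrying a splicing-competent luciferase reporter gene; test concentration not given here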
[5] = biological target: Fibroblast growth factor 10 (Homo sapiens) (UniProt O15520); assay: compounds binding fibroblast growth factor 10 – biochemical, small-molecule microarray, 635 nm fluorescence, primary screen (AID 1102); details: FGF10 binding, fluorescence 635 nm, higher = more signal
[6] = test system: glycogen synthase kinase-3 (GSK3A per assay name; protocol says GSK3B); assay: compounds binding glycogen synthase kinase-3 – biochemical, small-molecule microarray, 635 nm fluorescence, GSK3A, primary screen (AID 1103); details: fluorescence 635 nm, higher = more signal; further: the record names both GSK3A and GSK3B
[7] = biological target: Epidermal growth factor receptor (Homo sapiens) (UniProt P00533); assay: compounds binding epidermal growth factor receptor – biochemical, small-molecule microarray, 635 nm fluorescence, primary screen (AID 1104); details: EGFR binding, higher = more signal;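 further: score merges 667 nm emission intensity with spot signal to noise over triplicate slides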
[8] = biological target: Follistatin-related protein 3 (Homo sapiens) (UniProt O95633); assay: compounds binding follistatin-related protein 3 – biochemical, small-molecule microarray, 635 nm fluorescence, primary screen (AID 1105); details: FSTL3 binding, higher = more signal;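 further: score merges emission near 667 nm and signal to noise per printed spot across three slides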
[9] = biological target: Dickkopf-related protein 1 (Homo sapiens) (UniProt O94907); assay: small molecules binding DKK1 protein – biochemical, small-molecule microarray, 635 nm fluorescence scan, primary screen (AID 1106); details: higher = more signal;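 further: score merges emission near 667 nm with signal to noise over three replicate slides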
[10] = test system: Inhibin beta A chain (activin A); assay: small molecules binding activin A – biochemical, small-molecule microarray, 635 nm fluorescence scan, primary screen (AID 1107); details: INHBA, higher = more signal;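 further: mouse activin A protein probed at 4.33 µg/mL on printed slides; score merges bound-protein fluorescence near 667 nm with spot signal-to-noise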

Fibroblast growth factor 10 (Homo sapiens), sequence (O15520 whole entry, looked up): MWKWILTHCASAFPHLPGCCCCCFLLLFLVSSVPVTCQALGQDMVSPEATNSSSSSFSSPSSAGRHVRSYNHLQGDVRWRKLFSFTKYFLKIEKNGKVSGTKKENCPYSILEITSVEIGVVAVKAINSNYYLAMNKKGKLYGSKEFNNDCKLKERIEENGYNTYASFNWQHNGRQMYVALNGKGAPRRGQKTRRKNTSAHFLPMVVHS
Follistatin-related protein 3 (Homo sapiens), sequence (O95633 whole entry, looked up): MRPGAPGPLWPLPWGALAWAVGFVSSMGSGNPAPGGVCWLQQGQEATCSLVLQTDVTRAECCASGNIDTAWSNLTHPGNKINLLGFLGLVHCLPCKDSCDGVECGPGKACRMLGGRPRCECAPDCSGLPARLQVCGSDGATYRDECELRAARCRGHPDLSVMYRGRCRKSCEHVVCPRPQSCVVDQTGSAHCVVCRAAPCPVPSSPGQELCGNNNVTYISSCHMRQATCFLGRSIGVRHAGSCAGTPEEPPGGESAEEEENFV
Epidermal growth factor receptor (Homo sapiens), sequence (P00533 whole entry, looked up): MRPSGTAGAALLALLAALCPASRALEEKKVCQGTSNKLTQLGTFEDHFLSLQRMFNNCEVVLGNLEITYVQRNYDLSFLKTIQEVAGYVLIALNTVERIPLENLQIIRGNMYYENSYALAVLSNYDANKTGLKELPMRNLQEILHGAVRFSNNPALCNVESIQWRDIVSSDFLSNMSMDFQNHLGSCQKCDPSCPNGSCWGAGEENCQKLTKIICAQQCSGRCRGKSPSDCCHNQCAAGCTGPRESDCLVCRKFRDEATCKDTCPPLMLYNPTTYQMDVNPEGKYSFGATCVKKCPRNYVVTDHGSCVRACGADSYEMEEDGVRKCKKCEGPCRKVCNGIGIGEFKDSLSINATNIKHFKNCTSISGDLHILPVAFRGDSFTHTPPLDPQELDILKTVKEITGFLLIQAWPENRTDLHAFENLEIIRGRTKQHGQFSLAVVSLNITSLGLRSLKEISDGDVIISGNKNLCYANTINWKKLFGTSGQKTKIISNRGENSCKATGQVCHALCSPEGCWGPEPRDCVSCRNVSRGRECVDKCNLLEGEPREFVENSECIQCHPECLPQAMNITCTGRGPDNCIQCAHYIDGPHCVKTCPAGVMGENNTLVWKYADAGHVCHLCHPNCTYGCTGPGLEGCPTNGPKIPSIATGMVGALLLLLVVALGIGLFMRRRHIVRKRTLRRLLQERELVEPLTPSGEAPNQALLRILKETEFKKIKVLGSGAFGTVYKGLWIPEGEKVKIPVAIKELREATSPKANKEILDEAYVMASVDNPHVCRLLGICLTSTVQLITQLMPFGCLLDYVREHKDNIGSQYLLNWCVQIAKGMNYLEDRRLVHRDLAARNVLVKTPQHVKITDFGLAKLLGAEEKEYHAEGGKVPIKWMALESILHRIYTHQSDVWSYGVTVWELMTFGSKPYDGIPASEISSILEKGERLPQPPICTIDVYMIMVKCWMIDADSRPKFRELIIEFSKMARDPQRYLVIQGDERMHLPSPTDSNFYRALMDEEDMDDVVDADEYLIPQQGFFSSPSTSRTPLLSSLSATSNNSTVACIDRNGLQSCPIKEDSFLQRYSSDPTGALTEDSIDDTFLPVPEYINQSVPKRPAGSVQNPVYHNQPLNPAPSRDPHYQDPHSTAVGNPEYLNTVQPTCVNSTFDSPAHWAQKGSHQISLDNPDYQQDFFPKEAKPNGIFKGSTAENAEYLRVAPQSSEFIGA
Dickkopf-related protein 1 (Homo sapiens), sequence (O94907 whole entry, looked up): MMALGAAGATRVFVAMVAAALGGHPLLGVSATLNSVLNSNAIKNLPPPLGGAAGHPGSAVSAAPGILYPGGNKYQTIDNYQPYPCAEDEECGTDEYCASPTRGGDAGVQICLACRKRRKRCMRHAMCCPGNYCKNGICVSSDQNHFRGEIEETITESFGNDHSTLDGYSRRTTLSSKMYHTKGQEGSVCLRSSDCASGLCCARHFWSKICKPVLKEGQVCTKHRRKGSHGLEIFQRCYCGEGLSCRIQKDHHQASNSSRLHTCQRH

Row | Structure (SMILES) | composite z-score [1] | composite z-score [2] | composite z-score [3] | z-score [4] | composite z-score [5] | composite z-score [6] | composite z-score [7] | composite z-score [8] | composite z-score [9] | composite z-score [10]
1 | CC(C)C(CO)N1C(=O)[C@@H]2C3C(=O)OCCC/C=C\[C@H]3OC23C=CCN(c2ccc4ccccc4c2)C(=O)[C@@H]13 (stereo not given in full) | 0.552 | -0.167 | 0.375 | -0.298 (inactive) | 0.0329 | -1.01 | -1.2 | -0.602 | -0.4 | 0.791
2 | CC(C)[Si](C#CCCCC#N)(O[C@H](c1ccccc1)c1cn(Cc2ccccc2)nn1)C(C)C | 0.562 | -0.17 | -0.65 | -1.08 (inactive) | 1.01 | 1.15 | 0.494 | 1.21 | 0.869 | 0.105
3 | O=C1NC(=O)C2C1C=CC(C(O)c1ccco1)N2Nc1ccc(Cl)cc1Cl (stereo not given) | 0.029 | 0.549 | 0.609 | 0.545 (inactive) | -0.0176 | 0.109 | -0.301 | 0.799 | -0.0083 | 1.39
4 | CN(C)C(=O)[C@@]1(Cc2ccccc2CN=[N+]=[N-])N=C(c2ccc(OCCCO)cc2)O[C@H]1c1ccccc1N=[N+]=[N-] | 1.63 | 0.842 | 1 | -0.731 (inactive) | 0.884 | 0.588 | -0.239 | 0.724 | -0.451 | 0.987
5 | CCCCCCCCCC(O)C1C=CC2C(=O)N(c3ccccc3)C(=O)C2N1Nc1cc(OC)c(OC)c(OC)c1 (stereo not given) | 1.04 | -0.0249 | 0.662 | -0.901 (inactive) | -0.4 | -0.214 | -0.381 | -0.246 | -1.12 | 0.655
6 | [N-]=[N+]=NCc1ccccc1[C@H]1OC(c2ccc(OCCCO)cc2)=N[C@@]1(Cc1ccccc1N=[N+]=[N-])C(=O)NCC(O)CO (stereo not given in full) | 1.12 | 0.33 | 0.873 | 0.451 (inactive) | 0.903 | 1.13 | -0.186 | 0.681 | -0.308 | 0.317
7 | CN(C)c1ccc(C(O)C2C=CC3C(=O)NC(=O)C3N2Nc2ccccn2)cc1 (stereo not given) | 1.15 | 0.206 | 0.201 | 0.936 (inactive) | 0.79 | 0.464 | 0.729 | 1.45 | 1.3 | 0.921
8 | CC(C)c1ccc(NN2C(C(O)c3ccc(C#N)cc3)C=CC3C(=O)N(c4ccccc4)C(=O)C32)cc1 (stereo not given) | 1.28 | 0.935 | 0.836 | 0.44 (inactive) | 0.98 | 0.888 | 0.397 | 1.24 | -0.103 | 1
